# Data published in PubChem BioAssay (Tox21).
# A number with no mark means an inactive call. Results filed as inconclusive are left out. A call without a number means that no potency is given here. Calls of active or inactive are those of the source. Unless noted, the call rests on the fitted dose curve; in most records, active means well fitted curve in the direction sought with a large enough effect in the repeat runs; inconclusive means weak or mixed curves; inactive means no such curve, though single readings can be large; an effect the other way counts as inactive or inconclusive.
# Tests used:
# [1] = qHTS assay to identify small molecule agonists of the sonic hedgehog signaling (Shh) pathway (AID 1259368; calls by dose curve;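 further: NIH/3T3-derived 3T3Gli1-Luc cells carrying a stable Gli1-driven firefly luciferase reporter; series mostly up to about 92 µM; nearly all actives have a fitted effect of over 15% in size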)
# How it was run: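 A Gli1 transcriptional response element controlled firefly luciferase in 3T3Gli1-Luc cells. Compounds and a positive control were added 4 hr after plating, and cells were incubated a further 24 hr at 37 C before luminescence detection.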
# [2] = qHTS assay to identify small molecule antagonists of the sonic hedgehog signaling (Shh) pathway (AID 1259369; calls by dose curve; further: nearly all actives have a fitted effect of over 45% in size; further: potency means the concentration at half of the fitted maximal effect)
# How it was run: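 For antagonist detection, the reporter line received test compounds together with conditioned medium, incubated 24hr at 37 C, 5% CO2, then luminescence was recorded following 30min room-temperature luciferase reagent incubation.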
# [3] = qHTS assay to identify small molecule agonists of the androgen receptor (AR) signaling pathway in the presence of an antagonist - cell viability counter screen (AID 1259379);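 further: MDA-kb2 human breast cancer cells carrying an MMTV luciferase reporter; series mostly up to about 92 µM; nearly all actives have a fitted effect of over 25% in size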
# How it was run: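 Seed MDA-kb2 at 3,000 cells/well; incubate 5 hr, 37C, 0% CO2. Add nilutamide to 3.0uM final, then pin compounds at 15 concentrations. Incubate 16 hr. Add CellTiter-Fluor at 15 hr, read fluorescence after 1 hr.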
# [4] = qHTS assay to identify small molecule agonists of the estrogen receptor beta (ER-beta) signaling pathway - cell viability counter screen (AID 1259380); further: nearly all actives have a fitted effect of over 30% in size; further: potency means the concentration at half of the fitted maximal effect
# How it was run: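 CellTiter-Glo read, 30 min RT, same wells as bla assay; cells ER-beta-UAS-bla HEK293T; 16 hr compound, 37C; medium 2% charcoal-stripped FBS.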
# [5] = qHTS assay to identify small molecule antagonists of the estrogen receptor beta (ER-beta) signaling pathway - cell viability counter screen (AID 1259382); further: series mostly up to about 92 µM; nearly all actives have a fitted effect of over 55% in size
# How it was run: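 In this multiplexed counter screen, cells were seeded at 2,000 per well in medium with 2% charcoal-stripped FBS and incubated 6 hr before compound and 1nM final E2 were added. Sixteen hours later, ATP-based luminescence reported viability.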
# [6] = biological target: Estrogen receptor (Homo sapiens) (UniProt P03372); assay: qHTS assay to identify small molecule agonists of the estrogen receptor alpha (ER-alpha) signaling pathway in the presence of an antagonist (AID 1259383; calls by dose curve; further: top concentration of the series differs between compounds; nearly all actives have a fitted effect of over 15% in size)
# Chain of Estrogen receptor (Homo sapiens) (P03372 whole entry, looked up): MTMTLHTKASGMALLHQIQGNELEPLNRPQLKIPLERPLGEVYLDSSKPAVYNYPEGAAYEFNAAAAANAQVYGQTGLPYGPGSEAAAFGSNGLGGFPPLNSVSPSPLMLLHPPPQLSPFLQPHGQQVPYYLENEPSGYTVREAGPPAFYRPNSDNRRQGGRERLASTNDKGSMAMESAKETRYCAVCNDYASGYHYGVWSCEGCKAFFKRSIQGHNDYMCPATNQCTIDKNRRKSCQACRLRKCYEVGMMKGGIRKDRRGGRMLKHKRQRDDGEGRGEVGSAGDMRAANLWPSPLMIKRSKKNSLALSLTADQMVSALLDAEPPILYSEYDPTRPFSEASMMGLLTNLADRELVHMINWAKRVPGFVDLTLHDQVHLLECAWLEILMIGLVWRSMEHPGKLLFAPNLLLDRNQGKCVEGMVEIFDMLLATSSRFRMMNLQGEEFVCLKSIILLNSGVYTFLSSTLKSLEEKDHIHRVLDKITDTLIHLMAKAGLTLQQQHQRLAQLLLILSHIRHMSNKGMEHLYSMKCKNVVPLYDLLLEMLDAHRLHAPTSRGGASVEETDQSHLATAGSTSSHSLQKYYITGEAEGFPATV
# How it was run: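 Stably transfected VM7Luc4E2 reporter cells, kept 5 days in charcoal-stripped serum, received ICI-182,780 at 10.0nM final before compound addition. Following 22hr incubation at 37C and 5% CO2, luciferase signal was read by luminescence.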
# [7] = biological target: Progesterone receptor (Homo sapiens) (UniProt P06401); assay: qHTS assay to identify small molecule agonists of the progesterone receptor (PR) signaling pathway (AID 1346784; calls by dose curve; further: nearly all actives have a fitted effect of over 30% in size)
# Chain of Progesterone receptor (Homo sapiens) (P06401 whole entry, looked up): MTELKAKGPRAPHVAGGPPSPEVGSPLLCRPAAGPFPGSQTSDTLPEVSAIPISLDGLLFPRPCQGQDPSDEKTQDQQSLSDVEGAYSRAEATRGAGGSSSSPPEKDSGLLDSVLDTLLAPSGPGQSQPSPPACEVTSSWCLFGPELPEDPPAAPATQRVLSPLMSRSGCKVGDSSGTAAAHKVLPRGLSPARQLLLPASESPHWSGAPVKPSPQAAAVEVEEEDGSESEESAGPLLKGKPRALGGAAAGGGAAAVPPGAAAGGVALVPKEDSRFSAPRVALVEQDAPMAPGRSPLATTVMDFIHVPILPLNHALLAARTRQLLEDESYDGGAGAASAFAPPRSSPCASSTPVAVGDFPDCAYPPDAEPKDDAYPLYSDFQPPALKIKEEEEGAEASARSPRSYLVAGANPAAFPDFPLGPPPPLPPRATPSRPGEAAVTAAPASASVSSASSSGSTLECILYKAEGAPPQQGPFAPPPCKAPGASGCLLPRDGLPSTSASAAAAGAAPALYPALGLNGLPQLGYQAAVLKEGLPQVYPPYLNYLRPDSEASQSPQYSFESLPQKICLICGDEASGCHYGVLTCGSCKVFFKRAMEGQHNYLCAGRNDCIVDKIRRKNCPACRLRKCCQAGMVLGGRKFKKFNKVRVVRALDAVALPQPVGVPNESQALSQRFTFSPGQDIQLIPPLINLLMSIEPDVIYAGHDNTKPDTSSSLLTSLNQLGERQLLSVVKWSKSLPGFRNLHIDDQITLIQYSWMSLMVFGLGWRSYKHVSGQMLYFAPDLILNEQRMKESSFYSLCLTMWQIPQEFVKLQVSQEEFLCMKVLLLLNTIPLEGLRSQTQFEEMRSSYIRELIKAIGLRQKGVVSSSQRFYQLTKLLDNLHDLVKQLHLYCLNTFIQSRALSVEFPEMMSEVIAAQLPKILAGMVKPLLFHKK
# How it was run: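 Agonist qHTS: compounds pinned onto 3,000 PR-UAS-bla HEK 293T cells per well in charcoal-stripped serum medium, 16hr at 37C, then beta-lactamase activity measured by LiveBLAzer FRET fluorescence after 2 hours at room temperature.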
# [8] = biological target: Progesterone receptor (Homo sapiens) (UniProt P06401); assay: qHTS assay to identify small molecule antagonists of the progesterone receptor (PR) signaling pathway (AID 1346795; active means well fitted inhibition curve with a large enough effect in the signal ratio in the repeat runs, not every such curve was filed as active; the % refers to the signal ratio; further: potency means the concentration at half of the fitted maximal effect)
# How it was run: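 Antagonist mode with agonist R5020 at 1 nM final and 16 hr incubation at 37C. Reporter was beta-lactamase driven by UAS in HEK293T (PR-UAS-bla), 2% charcoal-stripped serum; signal from LiveBLAzer FRET substrate, 2 hr at room temperature.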
# [9] = qHTS assay to identify small molecule antagonists of the progesterone receptor (PR) signaling pathway - cell viability counter screen (AID 1346798); further: series mostly up to about 92 µM; nearly all actives have a fitted effect of over 50% in size
# How it was run: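 Cytotoxicity read as CellTiter-Glo luminescence (30 min, room temperature) in the same wells as the beta-lactamase readout. HEK293T PR-UAS-bla cells in charcoal-stripped 2% FBS received compound and R5020, then 16 h at 37C, 5% CO2.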
# [10] = qHTS assay to identify small molecule agonists of the progesterone receptor (PR) signaling pathway - cell viability counter screen (AID 1346799; calls by dose curve; further: nearly all actives have a fitted effect of over 45% in size)
# How it was run: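 Cytotoxicity measured by CellTiter-Glo luminescence (30 min, RT) in the same wells as the PR beta-lactamase agonist read. Those HEK293T cells had 16 h compound treatment at 37 C in 2% charcoal-stripped FBS medium.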
# [11] = qHTS assay to identify small molecule antagonists of the TGF-beta/Smad signaling pathway - cell viability counter screen (AID 1346824); further: nearly all actives have a fitted effect of over 50% in size
# How it was run: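 SBE-bla HEK 293T cells were plated overnight at 37 C, then given compounds in DMSO plus TGF-beta1 (added as 0.25 ng/mL solution) for 5 hr. After the bla read, CellTiter-Glo was added to the same wells and luminescence read after 30 min at room temperature.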
# [12] = qHTS assay to identify small molecule agonists of the TGF-beta/Smad signaling pathway (AID 1346859; active means well fitted activation curve with a large enough effect in the signal ratio in the repeat runs, not every such curve was filed as active; the % refers to the signal ratio; further: series mostly up to about 77 µM)
# How it was run: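 Fluorescence (ex 405 nm; em 460 and 530 nm) was read 2 h after LiveBLAzer FRET substrate at RT. The preceding compound treatment of overnight-plated SBE-bla HEK293T cells lasted 5 h at 37 C.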
# [13] = biological target: Thyrotropin-releasing hormone receptor (Homo sapiens) (UniProt P34981); assay: qHTS assay to identify small molecule antagonists of the thyrotropin-releasing hormone receptor (TRHR) signaling pathway (AID 1346877; active means well fitted inhibition curve with a large enough effect in the repeat runs, not every such curve was filed as active; further: series mostly up to about 51 µM)
# Chain of Thyrotropin-releasing hormone receptor (Homo sapiens) (P34981 whole entry, looked up): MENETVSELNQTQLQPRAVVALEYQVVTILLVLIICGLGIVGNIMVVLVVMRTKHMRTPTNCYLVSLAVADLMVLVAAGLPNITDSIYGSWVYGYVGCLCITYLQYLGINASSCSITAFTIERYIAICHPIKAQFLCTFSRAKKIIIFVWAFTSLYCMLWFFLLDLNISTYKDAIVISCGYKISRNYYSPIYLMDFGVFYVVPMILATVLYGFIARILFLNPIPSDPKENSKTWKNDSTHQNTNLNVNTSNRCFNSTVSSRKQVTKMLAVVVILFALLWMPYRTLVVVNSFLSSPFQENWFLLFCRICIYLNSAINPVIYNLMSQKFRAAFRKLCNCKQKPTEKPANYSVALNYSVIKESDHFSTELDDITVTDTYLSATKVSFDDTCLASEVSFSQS
# How it was run: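 Following an 18 h incubation at 37 °C and a 2 h calcium dye load, TRHR-HEK293 cells were exposed to compound (5 min, room temperature) and challenged with TRH, 1 nM final.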
# [14] = qHTS assay to identify small molecule agonists or antagonists of the thyroid stimulating hormone receptor (TSHR) signaling pathway - wild type cell line counter screen (AID 1259384; calls by dose curve)
# How it was run: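 Wild-type HEK293 cells were plated 18 h at 37 C/5% CO2, pin-dosed with compound plus Ro20-1724 medium, held 30 min at room temperature, then given cAMP-d2 and anti-cAMP-cryptate; fluorescence was read after 1 h. Fifteen concentrations, triplicate.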
# [15] = qHTS assay to identify small molecule agonists of the TGF-beta/Smad signaling pathway - cell viability counter screen (AID 1346829); further: top concentration of the series differs between compounds; nearly all actives have a fitted effect of over 45% in size
# How it was run: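 Cytotoxicity counter screen: CellTiter-Glo luminescence (30 min, room temperature) measured in the SBE-bla HEK 293T reporter wells after 5 hr compound treatment at 37 C and the 2 hr substrate step.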
# [16] = qHTS assay to identify small molecule agonists of the estrogen receptor alpha (ER-alpha) signaling pathway in the presence of an antagonist - cell viability counter screen (AID 1259386);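 further: series mostly up to about 92 µM; cells exposed to compounds for 22 h at 37 °C before the viability read; nearly all actives have a fitted effect of over 30% in size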
# How it was run: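 Viability counter screen using VM7Luc4E2 (full-length ER-alpha, four ERE-luciferase). The cells were treated with compounds alongside ICI-182,780 10.0nM for 22hr, and live-cell protease fluorescence was quantified with CellTiter-Fluor.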
# [17] = biological target: Thyrotropin receptor (Homo sapiens) (UniProt P16473); assay: qHTS assay to identify small molecule antagonists of the thyroid stimulating hormone receptor (TSHR) signaling pathway (AID 1259385; calls by dose curve; further: nearly all actives have a fitted effect of over 20% in size; further: potency means the concentration at half of the fitted maximal effect)
# Chain of Thyrotropin receptor (Homo sapiens) (P16473 whole entry, looked up): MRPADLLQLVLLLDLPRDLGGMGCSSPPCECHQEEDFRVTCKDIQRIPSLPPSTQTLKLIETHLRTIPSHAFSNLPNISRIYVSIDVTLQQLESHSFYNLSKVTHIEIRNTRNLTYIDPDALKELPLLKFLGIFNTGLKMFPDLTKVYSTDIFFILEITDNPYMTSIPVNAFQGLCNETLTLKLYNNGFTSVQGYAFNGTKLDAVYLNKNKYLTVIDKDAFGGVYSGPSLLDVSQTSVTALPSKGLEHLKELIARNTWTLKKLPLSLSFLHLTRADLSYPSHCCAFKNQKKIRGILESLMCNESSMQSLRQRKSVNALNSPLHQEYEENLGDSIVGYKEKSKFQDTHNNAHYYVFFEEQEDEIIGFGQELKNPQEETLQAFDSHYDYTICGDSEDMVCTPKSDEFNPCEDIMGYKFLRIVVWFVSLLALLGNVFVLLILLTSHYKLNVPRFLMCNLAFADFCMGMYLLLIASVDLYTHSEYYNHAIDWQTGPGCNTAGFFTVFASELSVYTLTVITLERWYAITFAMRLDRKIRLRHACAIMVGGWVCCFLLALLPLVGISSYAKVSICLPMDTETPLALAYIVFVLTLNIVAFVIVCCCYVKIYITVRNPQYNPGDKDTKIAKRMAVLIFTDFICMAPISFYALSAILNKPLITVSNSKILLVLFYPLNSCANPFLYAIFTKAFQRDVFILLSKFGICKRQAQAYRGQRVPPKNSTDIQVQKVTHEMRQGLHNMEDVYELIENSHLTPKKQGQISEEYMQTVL
# How it was run: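 TSHR-HEK293 cells were plated and held 18 h at 37C/5% CO2, then given compound plus Ro20-1724 and stimulated with TSH at 1.5 ng/mL final. After 30 min at room temperature, cAMP was detected with cAMP-d2/anti-cAMP-cryptate (1 h) by fluorescence.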
# [18] = biological target: Androgen receptor (Homo sapiens) (UniProt P10275); assay: qHTS assay to identify small molecule agonists of the androgen receptor (AR) signaling pathway in the presence of an antagonist (AID 1259381; calls by dose curve; further: nearly all actives have a fitted effect of over 15% in size)
# Chain of Androgen receptor (Homo sapiens) (P10275 whole entry, looked up): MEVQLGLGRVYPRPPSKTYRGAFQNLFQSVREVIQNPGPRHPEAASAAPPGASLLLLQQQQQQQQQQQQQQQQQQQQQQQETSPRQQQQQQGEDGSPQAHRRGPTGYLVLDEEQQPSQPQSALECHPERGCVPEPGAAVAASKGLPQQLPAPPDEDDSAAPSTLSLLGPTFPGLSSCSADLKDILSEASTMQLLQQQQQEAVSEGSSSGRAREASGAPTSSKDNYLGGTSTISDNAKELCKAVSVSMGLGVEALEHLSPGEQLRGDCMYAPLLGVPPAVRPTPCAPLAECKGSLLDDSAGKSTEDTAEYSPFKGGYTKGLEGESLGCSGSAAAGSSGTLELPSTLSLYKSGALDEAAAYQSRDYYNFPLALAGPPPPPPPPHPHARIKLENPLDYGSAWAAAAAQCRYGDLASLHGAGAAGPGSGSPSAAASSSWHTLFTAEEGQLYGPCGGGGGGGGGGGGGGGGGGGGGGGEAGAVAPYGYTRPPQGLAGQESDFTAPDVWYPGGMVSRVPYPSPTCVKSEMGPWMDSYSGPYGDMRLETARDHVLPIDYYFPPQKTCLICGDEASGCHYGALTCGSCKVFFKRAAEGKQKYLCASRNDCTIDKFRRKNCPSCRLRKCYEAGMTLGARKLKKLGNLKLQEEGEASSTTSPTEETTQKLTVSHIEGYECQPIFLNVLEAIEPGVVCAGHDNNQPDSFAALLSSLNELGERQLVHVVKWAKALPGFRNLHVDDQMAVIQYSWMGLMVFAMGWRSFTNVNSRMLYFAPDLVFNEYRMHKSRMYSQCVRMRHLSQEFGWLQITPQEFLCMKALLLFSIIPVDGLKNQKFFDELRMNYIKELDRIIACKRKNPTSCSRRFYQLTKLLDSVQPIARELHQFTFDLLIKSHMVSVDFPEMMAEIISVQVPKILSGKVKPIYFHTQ
# How it was run: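 Test compounds at 15 concentrations were incubated for 16hr with MDA-kb2 reporter cells in presence of 3.0uM nilutamide (final). Signal: ONE-Glo luciferase luminescence.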
# [19] = biological target: Estrogen receptor beta (Homo sapiens) (UniProt Q92731); assay: qHTS assay to identify small molecule agonists of the estrogen receptor beta (ER-beta) signaling pathway (AID 1259377; active means well fitted activation curve with a large enough effect in the signal ratio in the repeat runs, not every such curve was filed as active; the % refers to the signal ratio)
# Chain of Estrogen receptor beta (Homo sapiens) (Q92731 whole entry, looked up): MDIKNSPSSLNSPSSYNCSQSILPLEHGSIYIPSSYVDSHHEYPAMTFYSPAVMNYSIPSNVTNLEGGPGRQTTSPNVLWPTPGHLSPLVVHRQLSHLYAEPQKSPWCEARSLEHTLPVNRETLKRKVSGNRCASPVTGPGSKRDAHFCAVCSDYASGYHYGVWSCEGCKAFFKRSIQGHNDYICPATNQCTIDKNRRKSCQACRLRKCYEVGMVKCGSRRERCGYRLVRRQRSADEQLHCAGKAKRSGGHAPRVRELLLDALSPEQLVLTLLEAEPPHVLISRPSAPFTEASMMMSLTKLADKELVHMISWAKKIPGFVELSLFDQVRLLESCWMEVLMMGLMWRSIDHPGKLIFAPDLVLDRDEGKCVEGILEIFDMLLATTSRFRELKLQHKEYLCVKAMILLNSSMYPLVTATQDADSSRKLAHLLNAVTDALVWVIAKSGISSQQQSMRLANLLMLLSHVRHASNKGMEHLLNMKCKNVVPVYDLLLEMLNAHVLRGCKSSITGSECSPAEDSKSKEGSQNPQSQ
# How it was run: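 Ratiometric beta-lactamase FRET read-out came after 2 h substrate loading at room temperature. It followed 16 h compound treatment at 37C of GripTite HEK293T cells carrying a UAS-bla reporter, plated in 2% charcoal-stripped FBS medium.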
# [20] = biological target: Estrogen receptor beta (Homo sapiens) (UniProt Q92731); assay: qHTS assay to identify small molecule antagonists of the estrogen receptor beta (ER-beta) signaling pathway (AID 1259378; active means well fitted inhibition curve with a large enough effect in the signal ratio in the repeat runs, not every such curve was filed as active; the % refers to the signal ratio)
# How it was run: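 ER-beta-UAS-bla HEK293T (GripTite) cells in 2% charcoal-stripped FBS medium were preincubated 6 hr at 37C, dosed with compound, then stimulated with 1 nM E2 (final) for 16 hr; beta-lactamase reporter read by B/G FRET fluorescence after 2 hr substrate loading.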
Structure (SMILES),Potency [1],Potency [2],Potency [3],Potency [4],outcome [5],Potency [6],Potency [7],Potency [8],Potency [9],Potency [10],outcome [11],outcome [12],outcome [13],outcome [14],outcome [15],Potency [16],Potency [17],Potency [18],outcome [19],Potency [20]
CC(=O)N[C@@H](CC(C)C)C(=O)O,inactive,inactive,inactive,inactive,inactive,inactive,inactive,inactive,inactive,inactive,inactive,inactive,inactive,–,–,–,–,–,–,–
O=C(O)[C@@H]1CSCN1,inactive,inactive,inactive,inactive,inactive,–,inactive,inactive,inactive,inactive,inactive,inactive,–,inactive,inactive,–,–,–,–,–
OCc1ccccc1O,inactive,inactive,inactive,–,inactive,–,inactive,inactive,–,inactive,inactive,inactive,inactive,–,–,inactive,–,–,–,–
COc1ccc2nc(NC(=O)Nc3ccccc3)sc2c1,inactive,inactive,inactive,10.6 µM (active),–,–,inactive,–,inactive,inactive,inactive,inactive,inactive,inactive,inactive,inactive,inactive,–,–,–
CC(=O)Nc1ccc(C)c(Cl)c1,inactive,inactive,inactive,inactive,inactive,–,inactive,inactive,inactive,inactive,inactive,inactive,inactive,inactive,inactive,inactive,inactive,–,–,–
COc1nc(C)nc(NC(=O)NS(=O)(=O)c2ccccc2OCCCl)n1,inactive,inactive,inactive,–,inactive,inactive,inactive,inactive,inactive,inactive,inactive,inactive,inactive,–,–,inactive,–,–,–,–
C1CSCCS1,inactive,inactive,inactive,inactive,inactive,–,inactive,–,inactive,inactive,inactive,inactive,–,–,inactive,inactive,–,–,–,–
CCC(=O)O[C@]1(C(=O)SCF)[C@H](C)C[C@H]2[C@@H]3C[C@H](F)C4=CC(=O)C=C[C@]4(C)[C@@]3(F)[C@@H](O)C[C@@]21C,inactive,inactive,–,inactive,inactive,inactive,–,inactive,inactive,inactive,inactive,inactive,inactive,inactive,–,inactive,–,–,–,–
CCCCNc1cc(C(=O)O)cc(S(N)(=O)=O)c1Oc1ccccc1,inactive,inactive,–,–,inactive,–,inactive,inactive,inactive,inactive,inactive,inactive,–,inactive,inactive,inactive,inactive,–,–,–
CC(C)(C)c1cccc(O)c1,inactive,inactive,–,inactive,inactive,inactive,inactive,inactive,inactive,inactive,inactive,inactive,inactive,inactive,inactive,inactive,inactive,inactive,–,–
C1CCOC1,inactive,inactive,inactive,inactive,inactive,–,inactive,inactive,inactive,inactive,inactive,inactive,inactive,–,inactive,inactive,inactive,–,–,–
CC1(C)C(=O)N(Cl)C(=O)N1Br,inactive,inactive,–,inactive,inactive,–,–,inactive,inactive,inactive,inactive,inactive,inactive,–,inactive,inactive,–,–,–,–
CCCc1c2oc(C(=O)O)cc(=O)c2cc2c(=O)cc(C(=O)O)n(CC)c12,inactive,inactive,–,–,inactive,inactive,inactive,inactive,inactive,inactive,inactive,inactive,–,inactive,inactive,inactive,inactive,–,–,–
CCCC1CCC(=O)O1 (stereo not given),inactive,inactive,–,inactive,inactive,–,inactive,–,inactive,inactive,inactive,inactive,inactive,–,inactive,inactive,inactive,–,–,–
CCOC(=O)COc1ccc2c(c1)CC(NCC(O)c1cccc(Cl)c1)CC2 (stereo not given),inactive,27.5 µM (active),–,–,inactive,inactive,inactive,inactive,inactive,inactive,inactive,inactive,inactive,–,–,–,inactive,–,–,–
Clc1cccc(-c2cc(Cl)cc(Cl)c2)c1,inactive,inactive,inactive,–,inactive,inactive,inactive,–,inactive,–,inactive,inactive,inactive,inactive,–,inactive,52.5 µM (active),–,–,–
CC1=C(CC(=O)O)c2cc(F)ccc2/C1=C\c1ccc(S(C)(=O)=O)cc1,inactive,–,inactive,–,inactive,inactive,inactive,inactive,inactive,inactive,inactive,–,inactive,–,inactive,–,–,inactive,inactive,–
CCOC(=O)c1ccccc1O,inactive,–,–,inactive,inactive,–,–,–,inactive,inactive,–,–,inactive,inactive,inactive,inactive,inactive,–,inactive,inactive
CCc1cc2cc(OC)c(OC)cc2c(Cc2ccccc2)n1,inactive,–,inactive,inactive,inactive,inactive,inactive,16.8 µM (active),inactive,–,inactive,inactive,–,inactive,inactive,inactive,inactive,inactive,inactive,–
